In PubChem BioAssay (NCATS):
Records with an inconclusive call do not appear. Activity calls are given as the source filed them. Calls come from the whole dose curve; as a rule, active = well fitted cell-killing curve with a large enough effect; inconclusive = small, poorly fitted or top-dose-only effect, or effect the other way; inactive = no such curve, though single readings can be large or run the other way.
Potency is the fitted concentration of half-maximal effect.

Experiment: Viability qHTS for spleen associated tyrosine kinase inhibitor (SYKi) drug resistant MV4-11 cells (AID 1963824); note: nearly all actives have a fitted effect of over 35% in size
Settings: SYKi-resistant MV4-11 viability, CellTiter-Glo, 72 h; series mostly up to 45 µM
Procedure, shortened: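 CellTiter-Glo luminescence, read 10 min after reagent addition, reports viability after a 72 hr compound exposure. Cells are an MV4-11 line made resistant to SYK inhibition, seeded at 500 per well onto compound-containing plates.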
With `Cc1cc(Nc2nc(NC(C)c3ccc(F)cc3)c(C#N)cc2F)n[nH]1` (stereo not given) the Potency was 461 nM (active).
For `CC[C@]1(O)C[C@H]2CN(CCC3C(=Nc4ccccc43)[C@@](C(=O)OC)(c3cc4c(cc3OC)N(C)[C@H]3[C@@](O)(C(N)=O)[C@H](O)[C@]5(CC)C=CCN6CC[C@]43[C@@H]65)C2)C1` (stereo not given in full), the Potency was 36.6 nM (active).
With `C=CC(C)(O)CC/C=C(\C)COC1O[C@H](CO)[C@@H](O)[C@H](O)[C@H]1O` (stereo not given in full) the Potency was “inactive”.
For `CC(=O)OC1C(O)CC2(C)C(CCC(C)C23Cc2c(O)cc(CO)c(C=O)c2O3)C1(C)C` (stereo not given), the Potency was 11200 nM (active).
With `C=C1CCC2C(C)(C(=O)O)CCCC2(C)C1CCC(C)CC(=O)O` (stereo not given) the Potency was 4530 nM (active).
For `CC(=O)c1cc(C(=O)N[C@@H](C)Cn2ccc(-c3ccc(C#N)c(Cl)c3)n2)[nH]n1`, the Potency was 14600 nM (active).
For `CC1CCC2(C)C(CC(O)C(O)C23CO3)C1(C)CCC1=CC(O)OC1=O` (stereo not given), the Potency was “inactive”.
For `COc1cc(/C=C/C(=O)O[C@H]2[C@H](OC(=O)/C=C/c3cc(OC)c(O)c(OC)c3)O[C@H](CO[C@@H]3O[C@H](CO)[C@@H](O)[C@H](O)[C@H]3O)[C@@H](O)[C@@H]2O)ccc1O`, the Potency was “inactive”.
For `CC(=O)O[C@H]1C(=O)[C@@]2(C)[C@H]([C@H](OC(=O)c3ccccc3)[C@]3(O)C[C@H](OC(=O)[C@H](O)[C@@H](NC(=O)c4ccccc4)c4ccccc4)C(C)=C1C3(C)C)[C@]1(OC(C)=O)CO[C@@H]1C[C@@H]2O`, the Potency was 4.4 nM (active).
For `CC1(C)C=Cc2c(ccc3c2[N+]([O-])=C2C3(O)CC34NC(=O)C5(CCCN5C3=O)CC4C2(C)C)O1` (stereo not given), the Potency was “inactive”.
